# Laboratory results taken from article PMC3795721, “Screening for Protein-DNA Interactions by Automatable DNA-Protein Interaction ELISA”.
# Biological target: AT4G31550 (Arabidopsis thaliana, UniProt Q9SV15 228-325)
# Experiment: DPI-ELISA; DPI-ELISA, streptavidin 384-well plate, 1-2 pmol biotinylated dsDNA per well, crude native E. coli extract, anti-His detection; buffer as in Brand et al. [46],; high values mean tight binding
# Settings: tags: C-terminal His (pET-DEST42); label: 5' biotin on forward strand; dsDNA, one strand shown
# Chain of AT4G31550 (Q9SV15 228-325): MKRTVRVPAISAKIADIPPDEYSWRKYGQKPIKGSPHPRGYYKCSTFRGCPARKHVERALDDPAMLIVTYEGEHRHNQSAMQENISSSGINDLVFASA
row,Sequence,binding signal [absorbance]
1,AAAAAATGTGCCCGTGTGTGCTCGCGAAAA,0.73 ± 0.0849
2,AAAAAACCTTACCTCATCCCTATCCCAAAA,0.605 ± 0.134
3,AAAAAAATTGTATCATACTTCAGTTGAAAA,0.61 ± 0.0707
4,AAAAAAACCGCGTCGCGGCCCGGGAAAA,0.5 ± 0.113
5,AAAAAATTCCTGTCCGCTCTCGCTCCAAAA,0.685 ± 0.148
6,AAAAAAGTTATTATACCTGATCTCGCAAAA,1 ± 0.778
7,AAAAAATTACTTCTCCCTTCCTTTGCAAAA,0.605 ± 0.163
8,AAAAAATGTCGGCTGTTAGGATATCGAAAA,0.625 ± 0.0495
9,AAAAAAGTCGTCACGCACGTGAATACAAAA,1.15 ± 0.0141
10,AAAAAACCAGTCTACACCGCTGTAGGAAAA,0.705 ± 0.0919
11,AAAAAAGGGAGTCATGCTTCTTGTTTAAAA,0.645 ± 0.0919
12,AAAAAATACATTTGACTTTGGGTTTCAAAA,3.4 ± 0.297
13,AAAAAATGGAAAGACCTATACCGGTCAAAA,1.09 ± 0.17
14,AAAAAACCTTACTGTTGATTCTGGTTAAAA,0.635 ± 0.134
15,AAAAAAGCGTAAGCCTTGACAGTCGTAAAA,0.725 ± 0.106
16,AAAAAATAGGCGTTATGGCTAACACCAAAA,0.685 ± 0.106
17,AAAAAATCTAGGGGTACCTATTTGGCAAAA,0.675 ± 0.12
18,AAAAAATGTCCATCTTGCGTCTGTATAAAA,0.79 ± 0.212
19,AAAAAACGGAAGATCGTGACTGCTAGAAAA,0.715 ± 0.0354

row,Sequence,binding signal [absorbance]
1,AAAAAATGCCCTTTTTATCTTTATGTAAAA,0.65 ± 0.0707
2,AAAAAACATCGCTGTCGTTGACGTTGAAAA,3.48 ± 0.474
3,AAAAAATTAATCCATGCTTATGTCTGAAAA,0.71 ± 0.184
4,AAAAAAAAGTGCCAACGTTCAAGAAAAA,0.38 ± 0.099
5,AAAAAACATTCCTAGTTCATGTTACTAAAA,0.665 ± 0.134
6,AAAAAATAGTGTGATTGGTATCCAGTAAAA,0.645 ± 0.0495
7,AAAAAATCCATGTTTAAGCTGGTCTCAAAA,0.695 ± 0.148
8,AAAAAAGACACTCTAATTCCGTAGGCAAAA,0.405 ± 0.0495
9,AAAAAACTAGGTATCGGTAGGCGCCGAAAA,0.6 ± 0.0849
10,AAAAAAACCCGGCCGCCATGGTAGTAAAAA,0.7 ± 0.212
11,AAAAAAGTACGGATGCCCGCGCGTATAAAA,0.735 ± 0.205
12,AAAAAAGTTCGGGGCTTGGTTTGGAAAAAA,0.765 ± 0.205
13,AAAAAATCGGTACGCACCCCGGACTCAAAA,0.73 ± 0.184
14,AAAAAATATTCGCCGGTAGCCACGCTAAAA,0.565 ± 0.12
15,AAAAAAACGCTCAAGTCTATCAGTAGAAAA,0.74 ± 0.141
16,AAAAAATTCAAAATGATCACTACGGGAAAA,0.545 ± 0.0778
17,AAAAAAGATGATTAGTAATTGCGGAAAAAA,0.75 ± 0.0849
18,AAAAAAACGGTGTCATAGTATTAGTGAAAA,0.585 ± 0.134
